Experimental data as given in PubChem BioAssay (NCI).
Values joined by “and” are separate entries in the source; they are usually repeats but may differ in a detail not shown here. Equal entries are not always repeated. Compounds without any hit were thinned out: in the full panel of roughly 79,000, 15% have a hit. Cut-off read from the data, not from the text of the source: active = growth inhibition above about 70%; inactive = the rest.

Assays:
[1] = NCI Yeast Anticancer Drug Screen. Data for the rad50 strain (AID 155);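 note: 0% = growth of vehicle-only cultures of the same strain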; conditions: S. cerevisiae rad50 strain growth inhibition; at 50.0 µM; active compounds read high
How it was run: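 DNA repair mutant yeast, compound exposure, growth read-out; inhibition is taken relative to vehicle.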

[2] = NCI Yeast Anticancer Drug Screen. Data for the mec2-1 strain (AID 157); conditions: S. cerevisiae mec2-1 strain, at 50.0 µM, active compounds read high
How it was run: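 mec2-1 yeast strain, carrying an alteration in DNA damage repair or cell cycle control, was exposed to compounds; growth inhibition was measured relative to vehicle-treated controls.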

[3] = NCI Yeast Anticancer Drug Screen. Data for the sgs1 mgt1 strain (AID 161);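 note: 0% = growth of cultures given vehicle only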; conditions: S. cerevisiae sgs1 mgt1 strain, at 50.0 µM, active compounds read high
How it was run: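 This yeast growth screen uses a strain with defined DNA-repair lesions; compound-treated growth is compared with vehicle-treated growth.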

[4] = NCI Yeast Anticancer Drug Screen. Data for the cln2 rad14 strain (AID 165);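 note: 0% = growth equal to vehicle treated cultures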; conditions: S. cerevisiae cln2 rad14 strain, at 50.0 µM, active compounds read high
How it was run: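 Yeast carrying cln2 and rad14 alterations (cell cycle control and DNA damage repair) were exposed to compounds. Growth inhibition was measured against vehicle-treated controls.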

[5] = NCI Yeast Anticancer Drug Screen. Data for the bub3 strain (AID 167); conditions: S. cerevisiae bub3 mutant strain, at 50.0 µM, active compounds read high
How it was run: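 In this screen, a yeast mutant lacking normal mitotic checkpoint function is challenged with compound. Relative growth versus vehicle gives the inhibition value.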

[6] = NCI Yeast Anticancer Drug Screen. Data for the mlh1 rad18 strain (AID 175); conditions: S. cerevisiae mlh1 rad18 strain growth inhibition; at 50.0 µM; active compounds read high
How it was run: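 Growth inhibition of the yeast strain was measured after compound exposure and expressed relative to vehicle-treated controls. The strain carries defined defects in DNA damage repair.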

Measured: growth inhibition

CC(C)(C)C[C](C)(c1ccccc1)[Sn]([CH3])([CH3])[CH3] (stereo not drawn)
inactive: [1] -14.2% | [2] 4.9% | [3] 8.4% | [4] 6.9% | [5] 1.2% | [6] 7%

CC(C)(C1CCC(O)CC1)C1CCC(O)CC1 (stereo not drawn)
inactive: [1] 19.5% and 13.4% | [2] -19.5% and -13.6% | [3] -12.2% and -21.9% | [4] -12.6% and -17.6% | [5] -5.75% and -21.8% | [6] 31.4% and 16.1%

N#CC(C#N)=Cc1ccco1
inactive: [1] -7.95% | [2] 6.15% | [3] 24.7% | [4] -42.4% | [5] -3.85% | [6] 5.5%

CCc1ccc(CCN2CCCCC2)nc1
inactive: [1] -24.6% | [2] -21.4% | [3] -21.4% | [4] 6.75% | [5] -15.5% | [6] -1.6%

COc1ccc2c3c1OC1C(C)(O)C(O)CC4C(C2)N(C)CCC341 (stereo not drawn)
inactive: [1] -3.55% | [2] -4.95% | [3] -16.2% | [4] 9.3% | [5] 4.4% | [6] 14.1%

CN1CCC2CCCCN2CC1=O (stereo not drawn)
inactive: [1] -4.15% | [2] 0.45% | [3] -1% | [4] -4.35% | [5] -12% | [6] -4%

C1CN1Sc1nc(SN2CC2)nc(SN2CC2)n1
inactive: [1] -1.35% | [2] -5.55% | [3] 19.7% | [4] -73% | [5] 11.8% | [6] 27.3%

NC(=O)COc1ccc([As]=O)cc1 (stereo not drawn)
inactive: [1] -1.9% | [2] -14.9% | [3] -11.9% | [4] -48.8% | [5] -33.3% | [6] -15.8%

COP(=O)(OC)OC1C(=O)NC(=O)NC1=O
inactive: [1] 12.3% | [2] 0.25% | [3] -4.15% | [4] 14.2% | [5] 7.2% | [6] 17.9%

O=C(Cl)C1CCC1
inactive: [1] 11% | [2] -5.35% | [3] 10.1% | [4] -4.65% | [5] -7% | [6] 16.1%

CCN1C(=O)C(=C/C=C/c2ccc(OC)cc2)C(=O)N(CC)C1=S
inactive: [1] 37.4% | [2] 10.8% | [3] 46.4% | [4] 11.8% | [5] 13.8% | [6] 36.7%

C=CCc1cc(-c2cc(CC=C)c(O)c(CN(CCCl)CCCl)c2)cc(CN(CCCl)CCCl)c1O
inactive: [1] 41.5% | [2] 49.8% | [3] 47.1% | [4] 43.1% | [5] 60% | [6] 44.1%

Cc1ccc(O)c(CN2CCN(Cc3cc(C)ccc3O)CC2)c1
inactive: [1] 3.1% | [2] 15.8% | [3] 13.2% | [4] -2.15% | [5] 14.4% | [6] 7.8%

O=S(=O)(c1ccccc1)N1CN2CCN(C2)C1
inactive: [1] 17.6% | [2] 7.2% | [3] 31.6% | [4] 2.65% | [5] 5.5% | [6] 10.4%

COc1ccc(N2CC=C(c3ccccc3)OP2(=O)N2CC2)cc1 (stereo not drawn)
inactive: [1] -20.4% | [2] 25.9% | [3] 5.9% | [4] 18.2% | [5] 0.95% | [6] -7.7%

COP(=O)(NC(=O)OC(C)C)OC
inactive: [1] -37.1% | [2] -21.2% | [3] -9.8% | [4] 5.2% | [5] -15.4% | [6] -7.95%

CC[C@@H]1C[C@H]2CC3c4[nH]c5ccccc5c4CCN(C2)C31
inactive: [1] 45.9% | [2] 30.2% | [3] 61.3% | [4] 37% | [5] 47.2% | [6] 65.8%

CC12CCC3C(CCC4(C)CC(OC(=O)Cc5ccc(N(CCCl)CCCl)cc5)CCC34C)C1CCC2=O (stereo not drawn)
inactive: [1] -10.4% | [2] 2.85% | [3] -2.3% | [4] -1.4% | [5] -4.8% | [6] 3.65%
